Nrf2 inh – blocks Nrf2 signaling. A549 ARE-Fluc reporter, luciferase luminescence, 18-24 h. Potency, µM (titrated, usually from 46 µM), actives largely listed as inhibitors. 2.1% of 360,000 active; note: nearly all actives have a fitted effect of over 60% in size
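Nrf2 activity is the BugLite luminescence, read 15 min after reagent at room temperature, following CellTiter-Fluor cytotoxicity readout (30 min, 37C). Compound titrations were applied for 18-24 h to 5000 A549 ARE_Fluc cells/well in 5% FBS OPTI-MEM.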
TGFb inhibitor – inhibitors of TGF-b signaling; HepG2 CAGA-GFP TGF-b/SMAD3 reporter, GFP fluorescence, 18 h; TGF-beta stimulated, 500 pg/mL final; Potency, µM (top dose mostly 46.1 µM), actives largely listed as inhibitors; 1.2% of 410,000 active; note: nearly all actives have a fitted effect of over 65% in size
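Inhibition of TGF-beta-driven CAGA-GFP reporter expression in HEPG2 cells is measured by cellular GFP fluorescence after 18 h stimulation with 500 pg/mL recombinant TGF-beta in 1% FBS medium at 37 degrees C.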
HepG2 tox-1 – counter-screen for TGF-b inhibitors: cytotoxicity in HepG2 cells; 0.76% of 410,000 active; Potency, µM (highest dose often 46.1 µM), usual class: cytotoxic; HepG2 CAGA-GFP viability, ATP luminescence, 18 h; AID 588856
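CellTiter-Glo luminescence gave cytotoxicity after 18 hours at 37 degrees C. The cells were HepG2 CAGA-GFP in 1% FBS DMEM, stimulated with 500 pg/mL TGF-beta after compound addition. %Activity was normalised to no-cell wells (complete cell-killing) and DMSO (no toxicity), and curves were fitted and classified.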
Nrf2 activator – Nrf2 pathway activation. 0.31% of 410,000 active. AID 624171. Potency, µM (highest dose often 46.1 µM), actives largely listed as activators. AREc32 ARE-luciferase reporter (MCF7-derived line), luminescence, 24 h; note: nearly all actives have a fitted effect of over 65% in size
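Nrf2 activation is followed as ARE-luciferase induction in the AREc32 line after one day of compound treatment; luminescence is read with Steady-Glo.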
A549 tox-1 – counter-screen for Nrf2 inhibitors: cytotoxicity in A549 cells; A549 ARE-Fluc cells, CellTiter-Fluor viability, 18-24 h; Potency, µM (series often up to 46 µM), actives largely listed as inhibitors; 0.16% of 390,000 active
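A549 ARE_Fluc cells in 5% FBS OPTI-MEM were exposed to compounds in concentration-response for 18-24 h at 37 deg C. Viability was read by CellTiter-Fluor fluorescence (Ex 405/Em 525) after 30 min, before the luciferase read.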
FLuc counter 3 – blocks purified firefly luciferase in Nrf2 counterscreen; shares compounds with Nrf2 inh; purified firefly luciferase, luminescence inhibition; Potency, µM (titrated, usually from 57.5 µM), actives largely listed as inhibitors; 4% of 1,400 active; AID 720522; note: nearly all actives have a fitted effect of over 65% in size
Target sequence (P08659 whole entry, looked up): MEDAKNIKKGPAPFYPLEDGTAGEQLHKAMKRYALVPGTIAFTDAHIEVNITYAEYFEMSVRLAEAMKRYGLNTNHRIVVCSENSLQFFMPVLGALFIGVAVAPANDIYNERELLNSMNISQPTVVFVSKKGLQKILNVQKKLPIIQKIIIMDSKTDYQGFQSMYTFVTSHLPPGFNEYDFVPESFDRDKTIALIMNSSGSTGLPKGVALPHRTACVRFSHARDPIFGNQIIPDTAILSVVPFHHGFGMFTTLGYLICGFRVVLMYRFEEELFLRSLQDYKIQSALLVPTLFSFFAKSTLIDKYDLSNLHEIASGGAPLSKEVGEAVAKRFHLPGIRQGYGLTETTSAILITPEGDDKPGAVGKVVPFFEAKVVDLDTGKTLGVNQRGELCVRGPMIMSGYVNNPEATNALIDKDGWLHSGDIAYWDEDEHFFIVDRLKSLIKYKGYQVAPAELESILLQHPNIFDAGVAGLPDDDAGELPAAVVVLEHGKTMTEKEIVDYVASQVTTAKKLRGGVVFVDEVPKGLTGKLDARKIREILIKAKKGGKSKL
A549 tox-2 – A549 cytotoxicity, Nrf2 inhibitor counterscreen. 2% of 1,400 active. shares compounds with Nrf2 inh. A549 ARE-Fluc cells, cytotoxicity counterscreen. Potency, µM (top dose mostly 46.1 µM), usual class: inhibitors. AID 720523;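 note: cells exposed to compounds for 18 to 24 hours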
Nrf2 ARE inh – confirmation of Nrf2 inhibitors in A549 ARE reporter cells. shares compounds with Nrf2 inh. A549 ARE-firefly luciferase reporter, luminescence. Potency, µM (series often up to 46.1 µM), hits mostly inhibitors. 74% of 1,400 active; note: nearly all actives have a fitted effect of over 65% in size
TGFb CAGA inh – TGF-b pathway inhibition, cherry-pick retest; shares compounds with TGFb inhibitor; HepG2 CAGA-GFP TGF-b reporter, GFP fluorescence, 18 h; cells stimulated with TGF-beta, 500 pg/mL; 63% of 1,600 active; Potency, µM (doses to about 46.1 µM), most hits filed as inhibitors; note: nearly all actives have a fitted effect of over 65% in size
HepG2 tox-2 – toxic to HepG2 cells in TGF-b counterscreen; shares compounds with TGFb inhibitor; HepG2 CAGA-GFP viability, ATP luminescence, 18 h; cells stimulated with TGF-beta, 500 pg/mL; Potency, µM (series often up to 46.1 µM), actives largely listed as inhibitors; 27% of 1,600 active; AID 720535; note: nearly all actives have a fitted effect of over 70% in size
TGFb CCL64 inh – TGF-b inhibition, CCL64 orthogonal assay; shares compounds with TGFb inhibitor; CCL64 CAGA-GFP reporter, TGF-b stimulated, GFP fluorescence, 18 h; Potency, µM (doses to about 46.1 µM), hits mostly inhibitors; 41% of 1,600 active; AID 720536; note: nearly all actives have a fitted effect of over 65% in size
COP TGFb inh – blocks TGF-b signaling in HepG2 COP reporter. shares compounds with TGFb inhibitor. HepG2 COP-GFP TGF-b reporter, GFP fluorescence, 18 h; cells stimulated by added recombinant TGF-beta. Potency, µM (doses to about 46.1 µM), actives largely listed as inhibitors. 3% of 1,600 active; note: nearly all actives have a fitted effect of over 70% in size
A number is an active result; - = inactive; ? = inconclusive; . = not tested or not shown. In the library only some 3.6% were active in any assay of this set; here they are far more common. Calls come from the whole dose curve; as a rule, active = well fitted curve in the direction sought with a large enough effect; inconclusive = small, poorly fitted or top-dose-only effect, or another doubt; inactive = no such curve, though single readings can be large; an effect the other way counts as inactive or inconclusive.

SMILES	Nrf2 inh	TGFb inhibitor	HepG2 tox-1	Nrf2 activator	A549 tox-1	TGFb CAGA inh	HepG2 tox-2	TGFb CCL64 inh	COP TGFb inh	others
O=C1NCN(c2ccccc2)C12CCN(C(c1ccccc1)c1nnnn1-c1ccc3c(c1)OCCO3)CC2 (stereo not given)	.	?	-	-	.	.	.	.	.
COc1cccc(C(c2nnnn2Cc2ccccc2)N2CCC(n3c(=O)[nH]c4ccccc43)CC2)c1OC (stereo not given)	.	?	-	-	.	.	.	.	.
COc1ccc(-n2c(O)c(/C=C3\C=Nc4ccc(Br)cc43)c(=O)[nH]c2=O)c(OC)c1	?	?	-	?	-	.	.	.	.
Cc1cccc(C)c1-n1nnnc1C(c1cc2ccccc2o1)N1CCC(n2c(=O)[nH]c3ccccc32)CC1 (stereo not given)	.	7.08µM	-	-	.	5.8µM	?	5.8µM	-
COc1ccc(-n2nnnc2C(c2ccccc2)N2CCC(n3c(=O)[nH]c4ccccc43)CC2)cc1 (stereo not given)	.	8.91µM	-	-	.	?	?	?	-
O=c1[nH]c2ccccc2n1C1CCN(C(c2cccs2)c2nnnn2-c2ccc3c(c2)OCCO3)CC1 (stereo not given)	.	11.2µM	-	-	.	-	-	?	-
CC1(C)C2([N+](=O)[O-])CN3CC1([N+](=O)[O-])CN(C2)C3c1cccnc1 (stereo not given)	-	-	-	-	-	.	.	.	.
O=C1NCN(c2ccccc2)C12CCN(C(c1cccs1)c1nnnn1-c1ccc3c(c1)OCCO3)CC2 (stereo not given)	.	12.6µM	-	-	.	?	-	10.3µM	-
O=c1c2ccccc2nc(/C=C/c2ccc([N+](=O)[O-])o2)n1-c1ccc(O)cc1	?	2.82µM	-	?	?	?	5.8µM	2.31µM	-
COc1cc2c(cc1O)C[C@H]1c3c(cc(O)c(OC)c3-2)CCN1C	-	-	-	-	-	.	.	.	.
O=C(c1ccco1)c1cn(Cc2ccccc2Cl)c2ccccc12	.	-	-	-	-	.	.	.	.
CCOc1ccc(NC(=O)Cn2c(=O)oc3cc(S(=O)(=O)N4CCCCCC4)ccc32)cc1	.	-	-	-	-	.	.	.	.
O=[N+]([O-])c1ccc(N2CCOCC2)c2c1no[n+]2[O-]	.	3.16µM	-	-	.	18.4µM	13µM	5.17µM	?
O=c1[nH]c2ccccc2n1C1CCN(C(c2ccccc2OC(F)(F)F)c2nnnn2-c2ccc3c(c2)OCCO3)CC1 (stereo not given)	.	8.91µM	-	-	.	?	?	8.2µM	-
OCCCCO	-	-	-	-	-	.	.	.	.
Cc1ccc(-c2cc(-c3ccc(C)cc3)[n+](-c3ccccc3)c(-c3ccc(C)cc3)c2)cc1	2.59µM	1.26µM	-	-	?	1.46µM	9.2µM	1.64µM	-	FLuc counter 3=-;A549 tox-2=5.8µM
COC(=O)C1=C(c2ccc(OC(F)(F)F)cc2)C[C@@H]2CC[C@H]1N2C(=O)N1CCC(C)CC1	18.4µM	6.31µM	-	-	-	16.4µM	?	?	-
O=C(CCC(=O)N1C[C@H]2C[C@@H](C1)c1cccc(=O)n1C2)NCc1cccc(C(F)(F)F)c1	-	-	-	-	-	.	.	.	.
COc1ccc(C(O)c2ccccc2OP(=O)(N(C)C)N(C)C)cc1 (stereo not given)	-	-	-	-	-	.	.	.	.
CNCCCc1ccccc1	-	-	-	-	-	.	.	.	.
C=C(C)[C@@]12OC3(c4ccccc4)O[C@@H]1C1[C@@H]4O[C@]4(CO)[C@@H](O)[C@]4(O)C(=O)C(C)=C[C@H]4[C@@]1(O3)[C@H](C)[C@H]2OC(=O)/C=C/C=C/c1ccccc1 (stereo not given in full)	0.0052µM	-	-	-	-	?	?	?	-	FLuc counter 3=-;A549 tox-2=?;Nrf2 ARE inh=0.0184µM
Nc1nc(F)nc2c1ncn2[C@@H]1O[C@H](CO)[C@@H](O)[C@H]1O	0.92µM	0.794µM	-	-	?	0.581µM	0.461µM	1.16µM	-
COc1ccc(OC)c(N2C(=O)NC(=O)/C(=C\c3ccc([N+](=O)[O-])s3)C2=O)c1	-	?	-	-	-	.	.	.	.
CCNC(=S)N(C)CCc1cc2c(c(OC)c1C=C1C(=O)N(C)C(=O)N(C)C1=O)OCO2	?	-	-	-	-	.	.	.	.
C=C1C(O)[C@@H]2O[C@]3(CC[C@H](/C=C/C(C)[C@@H]4CC(C)=CC5(O[C@H](C[C@@](C)(O)C(=O)O)CCC5O)O4)O3)CC[C@H]2O[C@@H]1C(O)CC(C)[C@H]1OC2(CCCCO2)CCC1C (stereo not given in full)	?	0.0891µM	-	-	?	0.0206µM	0.0517µM	0.082µM	?
O=c1[nH]c2ccccc2n1C1CCN(C(c2cccc3ccccc23)c2nnnn2Cc2ccccc2)CC1 (stereo not given)	.	15.8µM	-	-	.	6.51µM	-	?	-
Cc1cccc(-n2c(/C=C/c3ccc([N+](=O)[O-])o3)nc3ccccc3c2=O)c1	-	?	-	?	?	.	.	.	.
Cc1oc(-c2cccc(Cl)c2)nc1CN1CCC(C(=O)NCCCN2CCN(c3ccc(F)cc3)CC2)CC1	?	?	-	-	-	.	.	.	.
Cc1ccc(-n2c(/C=C/c3cccc4ccccc34)nc3ccccc3c2=O)cc1	.	?	-	-	-	.	.	.	.
